ALOX15 inhib = qHTS Assay for Inhibitors of 15-hLO (15-human lipoxygenase) | Potency, µM (doses to about 57.1 µM), most hits filed as inhibitors | Polyunsaturated fatty acid lipoxygenase ALOX15 (Homo sapiens), P16050 | purified 15hLO-1, xylenol orange hydroperoxide absorbance | 1.4% of 74,000 active; further: nearly all actives have a fitted effect of over 55% in size
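Hydroperoxide formed from arachidonic acid (50 uM) by purified human 15hLO-1 (40 nM) oxidizes ferrous iron, and the ferric-xylenol orange complex is read at 573 versus 405 nm. Compounds were preincubated 15 min; reaction ran 6 min at room temperature.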
BRCT PPI red = qHTS Assay for Inhibitors of BRCT-Phosphoprotein Interaction (Red Fluorophore). Breast cancer type 1 susceptibility protein (Homo sapiens), P38398. BRCT-phosphopeptide binding, red fluorescence polarization. Potency, µM (highest dose often 76.9 µM), usual class: inhibitors. 0.03% of 75,000 active. AID 892, 2007
Target sequence (P38398 whole entry, looked up): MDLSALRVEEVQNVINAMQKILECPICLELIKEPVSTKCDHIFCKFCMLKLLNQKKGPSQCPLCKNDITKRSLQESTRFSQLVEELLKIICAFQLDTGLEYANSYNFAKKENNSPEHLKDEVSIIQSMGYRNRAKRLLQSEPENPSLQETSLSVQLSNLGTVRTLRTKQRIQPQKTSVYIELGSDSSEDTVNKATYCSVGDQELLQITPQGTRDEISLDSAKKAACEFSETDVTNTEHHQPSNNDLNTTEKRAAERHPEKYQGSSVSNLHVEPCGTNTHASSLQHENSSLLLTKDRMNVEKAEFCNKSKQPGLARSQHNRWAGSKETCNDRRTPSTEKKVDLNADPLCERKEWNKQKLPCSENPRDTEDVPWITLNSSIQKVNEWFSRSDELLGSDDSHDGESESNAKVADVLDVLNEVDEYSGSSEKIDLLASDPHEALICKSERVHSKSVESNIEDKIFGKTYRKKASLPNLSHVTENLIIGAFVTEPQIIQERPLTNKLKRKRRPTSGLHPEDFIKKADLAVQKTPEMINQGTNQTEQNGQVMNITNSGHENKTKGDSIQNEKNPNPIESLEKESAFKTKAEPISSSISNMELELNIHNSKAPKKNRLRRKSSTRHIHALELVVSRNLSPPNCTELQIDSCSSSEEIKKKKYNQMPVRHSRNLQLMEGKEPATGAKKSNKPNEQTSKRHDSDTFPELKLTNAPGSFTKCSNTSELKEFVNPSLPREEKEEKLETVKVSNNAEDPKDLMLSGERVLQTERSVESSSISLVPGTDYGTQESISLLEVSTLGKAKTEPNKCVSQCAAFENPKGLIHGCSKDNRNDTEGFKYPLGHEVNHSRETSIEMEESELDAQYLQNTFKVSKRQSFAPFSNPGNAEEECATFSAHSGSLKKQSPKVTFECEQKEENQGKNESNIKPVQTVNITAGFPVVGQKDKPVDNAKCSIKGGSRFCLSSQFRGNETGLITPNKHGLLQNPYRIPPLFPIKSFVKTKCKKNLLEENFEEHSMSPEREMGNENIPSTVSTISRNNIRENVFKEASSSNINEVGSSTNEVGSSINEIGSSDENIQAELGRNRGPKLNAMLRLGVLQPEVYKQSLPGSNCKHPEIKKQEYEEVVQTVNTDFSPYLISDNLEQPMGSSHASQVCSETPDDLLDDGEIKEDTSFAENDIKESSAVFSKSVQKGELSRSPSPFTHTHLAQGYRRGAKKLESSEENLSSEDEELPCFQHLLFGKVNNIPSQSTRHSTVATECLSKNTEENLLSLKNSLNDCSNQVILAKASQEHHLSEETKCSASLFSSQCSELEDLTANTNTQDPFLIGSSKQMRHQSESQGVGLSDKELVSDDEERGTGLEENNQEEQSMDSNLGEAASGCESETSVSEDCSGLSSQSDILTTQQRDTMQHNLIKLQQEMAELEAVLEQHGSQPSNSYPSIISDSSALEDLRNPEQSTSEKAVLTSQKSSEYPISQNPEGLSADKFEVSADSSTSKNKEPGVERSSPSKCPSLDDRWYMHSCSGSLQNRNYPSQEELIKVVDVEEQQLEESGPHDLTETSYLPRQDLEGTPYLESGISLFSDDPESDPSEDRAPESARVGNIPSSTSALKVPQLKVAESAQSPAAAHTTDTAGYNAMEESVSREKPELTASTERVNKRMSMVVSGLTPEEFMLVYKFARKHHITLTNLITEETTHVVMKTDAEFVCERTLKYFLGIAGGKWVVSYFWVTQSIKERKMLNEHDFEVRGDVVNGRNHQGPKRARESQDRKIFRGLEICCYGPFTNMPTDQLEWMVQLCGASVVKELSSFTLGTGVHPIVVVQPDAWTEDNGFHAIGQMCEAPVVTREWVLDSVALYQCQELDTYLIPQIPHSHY
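Fluorescence polarization: 100 nM His-tagged BRCA1 BRCT with 100 nM TAMRA-labelled phospho-BACH1 decapeptide, phosphate buffer pH 7.3 with 150 mM NaCl, DTT, 0.01% Tween 20; 12 min RT. Binding inhibition seen as FP decrease.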
DNA Pol III inh = qHTS Assay for Inhibitors of DNA Polymerase III Holoenzyme System; AID 603, 2007; reconstituted DNA polymerase III holoenzyme replication, biochemical; Potency, µM (top dose mostly 57.1 µM); 0.25% of 71,000 active
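Reconstituted *E. coli* holoenzyme (0.35 nM Pol III, 1 nM beta, 154 nM SSB, 2 nM primase) was preincubated with compound for 15 min at RT. Synthesis on 1.4 nM ssM13Gori ran 35 min, then was stopped with PicoGreen/EDTA and read as dsDNA fluorescence.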
TsaE inh = qHTS Assay for Inhibitors of YjeE | tRNA threonylcarbamoyladenosine biosynthesis protein TsaE (Escherichia coli (strain … | purified YjeE enzyme, qHTS inhibition assay | Potency, µM | 0.05% of 71,000 active
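Fluorescence polarization of a BODIPY Texas Red–ADP probe (2 uM) bound to purified YjeE (10 uM) was read after 15 min room-temperature incubation with compounds. Loss of polarization marks inhibitors; ADP serves as titrated control.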
Hsp90 Hop PPI = qHTS Assay for Disrupters of an Hsp90 Co-Chaperone Interaction; Hsp90 C-terminal peptide / TPR2A (Hop) interaction, human; AlphaScreen TPR2A-His6 binding biotin-Hsp90 C-terminal peptide; Potency, µM (series often up to 57 µM); 0.44% of 71,000 active; AID 595, 2007; active means well fitted curve in either direction with a large enough effect; inconclusive means small, poorly fitted or top-dose-only effect, or another doubt
BRCT PPI green = qHTS Assay for Inhibitors of BRCT-Phosphoprotein Interaction (Green Fluorophore); BRCA1 BRCT-phosphopeptide binding, green fluorescence polarization; Potency, µM (doses to about 76.9 µM), usual class: inhibitors; 0.05% of 75,000 active; AID 875, 2007
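Compounds were incubated for 12 min at room temperature with a complex of 100 nM fluorescein-tagged pBACH1 decapeptide and 250 nM His-tagged BRCT protein. Buffer was phosphate pH 7.3 with EDTA, DTT and Tween 20. Disruption of binding lowers the polarization signal.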
Hits are given with their value; . = inactive; ? = inconclusive; / = no result shown; ! = not confirmed by another sample; [ ] = remark or other dose. Rows were chosen to be rich in hits. Some 1.9% of all compounds tested hit in one or more screens of this group. Unless noted, the call rests on the fitted dose curve; in most records, active means well fitted curve in the direction sought with a large enough effect; inconclusive means small, poorly fitted or top-dose-only effect, or another doubt; inactive means no such curve, though single readings can be large; an effect the other way counts as inactive or inconclusive.

SMILES	ALOX15 inhib	BRCT PPI red	DNA Pol III inh	TsaE inh	Hsp90 Hop PPI	BRCT PPI green
O=c1c(O)c(-c2ccc(O)c(O)c2)oc2ccccc12	2µM	.	?	.	.	.
CN1[C@@H]2CC[C@H]1CC(OC(=O)[C@@H](CO)c1ccccc1)C2 (some centres not stated)	.	.	.	.	.	.
Cc1ccc(NS(=O)(=O)c2cc(C(=O)O)ccc2Cl)cc1C	.	.	/	/	/	.
COc1ccc(NC(=O)c2cccs2)cc1OC	.	.	.	.	.	.
Cc1noc(C)c1-c1nccc(NCc2ccccc2)n1	16µM	.	.	.	.	.
O=C(NCc1cccs1)Nc1cccs1	.	.	.	.	.	.
C=CCn1c(CCC(=O)O)ccc1-c1ccc(OC)cc1	13µM	.	.	.	.	.
COC(=O)c1cn(CCOc2ccccc2)c2ccccc12	.	.	.	.	25µM	.
COc1cc(C(Nc2ccccn2)c2ccc3ccc(C)nc3c2O)cc(OC)c1O (configuration not stated)	13µM	.	.	.	?	.
C#C[C@]1(O)CC[C@H]2[C@H]3CCC4=Cc5oncc5C[C@]4(C)[C@@H]3CC[C@]21C	.	.	.	.	.	.
O=C(O)CCc1ccc(-c2ccc(F)cc2)n1CCC(=O)O	.	.	.	.	.	.
Cc1ccc(C2CC(=O)NC(SCc3ccccc3)=C2C#N)o1 (configuration not stated)	.	.	/	/	/	.
N#C/C(=C\c1cccs1)Sc1nc2ccccc2s1	?	.	.	.	.	.
C[N+](C)(C)CC(=O)N/N=C\c1c(O)ccc2ccccc12	.[11.4 µM]	.[15.4 µM]	.[11.4 µM]	.	3.2µM	.[15.4 µM]
Cc1cc2cc(CNC(=O)c3cccs3)ccc2n1C	16µM	.	.	.	.	.
CCOC(=O)c1c(OCC)[nH]c2c1cc(O)c1ccccc12	7.9µM	.	.	.	.	.
COc1cc([C@H]2c3cc4c(cc3[C@@H](O[C@H]3O[C@H]5CO[C@@H](C)O[C@H]5[C@@H](O)[C@@H]3O)[C@@H]3COC(=O)[C@H]23)OCO4)cc(OC)c1O	.	.	.	.	.	.
O=C(O)c1cc(-c2ccco2)nc2ccc(Br)cc12	?	.	25µM	.	.	.
CCOc1ccc(-c2nc(-c3ccccc3)no2)cc1OCC	.	.	.	.	.	.
O=C1C2=CC[C@H]3C(=O)N(C[C@@H]4CCCO4)C(=O)[C@@H]3[C@@H]2[C@H](O)[C@@H]2O[C@H]12	.[11.4 µM]	.[15.4 µM]	/	/	/	.[15.4 µM]
OC[C@@H]1O[C@@H](n2cnc3c(NC4CCCCC4)ncnc32)[C@@H](O)[C@H]1O	.	.	.	.	.	.
Oc1c(C(Nc2ccccn2)c2ccccn2)ccc2cccnc12 (configuration not stated)	.	.	.	.	3.2µM	.
Cc1ccc(-c2nc(-c3ccccc3)no2)c(Cl)c1	.	.	.	.	25µM	.
CC1=C(/C=C/C(C)=C/C=C/C(C)=C/C(=O)O)C(C)(C)CCC1	.	.	/	/	/	.
CCN(CC)CCC[C@H](C)Nc1c2ccc(Cl)cc2nc2ccc(OC)cc12	.	.	32µM!	.	.	?
SMILES	ALOX15 inhib	BRCT PPI red	DNA Pol III inh	TsaE inh	Hsp90 Hop PPI	BRCT PPI green
O=C(CN1CCN(Cc2ccccc2)C1=O)NCc1ccc(Cl)cc1	.	.	.	.	.	.
O=C(NC1=NCCS1)c1ccc2c(c1)C(=O)N(Cc1ccco1)C2=O	.	.	.	.	.	.
Fc1ccc(-c2cc(C(F)(F)F)nc(N3CCCCC3)n2)cc1	.	.	.	.	?	.
O=c1cnnc(SCCc2ccccc2)[nH]1	4µM	.	.	.	.	.
CC(C)Sc1oc(-c2ccco2)nc1S(=O)(=O)c1ccc(F)cc1	25µM	.	.	.	.	.
CSc1ccc(C2C(C#N)=C(N)Oc3c2ccc(=O)c2c(C)oc(C)c32)cc1 (configuration not stated)	16µM	.	.	.	?	.
Cc1ccsc1C1NC(=O)c2c(sc3c2CCN(C)C3)N1 (configuration not stated)	?	.	.	.	?	.
CCN1CCC2(CC1)C(C#N)=C(N)Oc1c2sc2nc(C)cc(C)c12	25µM	.	.	.	.	.
COc1cccc(Nc2ncc3nc(-c4ccc(Cl)cc4)c(=O)n(C[C@H]4CCCO4)c3n2)c1	.	.	.	.	.	.
O=C1OCc2cccc3cccc1c23	.	.	.	.	.	.
COc1ccc(NC(=O)Nc2cccs2)cc1OC	20µM	.	.	.	.	.
CC(C)c1cc(Nc2cccc(O)c2)cc(C(C)C)c1O	10µM	.	.	.	?	.
Cc1ccc(C)n1NC(=O)c1cccs1	16µM	.	.	.	.	.
COc1cccc(Nc2ncc3nc(-c4ccccc4)c(=O)n(C[C@H]4CCCO4)c3n2)c1	.	.	.	.	13µM	.
CCC(CC)C(=O)NCc1ccc2c(c1)cc(C)n2C	.	.	.	.	.	.
CCCC(=O)N(c1ccc2oc(=O)sc2c1)S(=O)(=O)c1ccccc1	25µM	.	.	.	.	.
COCCNc1ncnc2ccc(-c3ccccc3C(F)(F)F)cc12	25µM	.	.	.	.	.
O=C(Cn1cc2c(n1)CCCC2)N1CCCc2ccccc21	25µM	.	.	.	.	.
CCNc1ncc2nc(-c3ccccc3)c(=O)n(-c3ccc(OC)cc3)c2n1	.	.	.	.	4µM	.
Cc1nc(NCc2ccccc2)c2nc(-c3ccccc3)n(CC(C)(C)CN(C)C)c2n1	4µM	.	.	.	.	.
C=C[C@@]1(C)C=C2CC[C@@H]3[C@](C)(CCC[C@@]3(C)C(=O)O)[C@H]2CC1	/	/	.	.	.	/
O=C(Nc1ccccc1C(=O)NCC1CCCO1)c1ccco1 (configuration not stated)	.	.	.	.	.	.
Cc1cc(=O)oc2cc(O)c(CN(C)CC(=O)O)cc12	.[11.4 µM]	.[15.4 µM]	.[11.4 µM]	.	.[11 µM]	.[15.4 µM]
CC(C)c1ccc2c(c1)CC[C@@H]1[C@@](C)(CN)CCC[C@@]21C	/	/	.	.	.	/
CCCCNC(=O)CSc1nc2ccc(N3CCOCC3)cc2c(=O)n1CCc1ccccc1	25µM	.	.	.	.	.
